# Measurements reported in the supplement of paper PMC6555819.
# Legend:
# Assay in all cases: PBM binding z-score (relative to random genomic background probes); higher = stronger binding; sequences stand for … in GC…GCGATTGACAGCGTAGAATGAAGG
# [1] = system: PPARg:RXRa DBDmut IVT, anti-RXR (DBD mutation: RXRa K156A/R161A, NR concentration 270 nM, RXRa partner concentration 90 nM)
# Method in brief: (§1)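 Regression normalization was applied to scanned fluorescence from custom Agilent 4×180K protein-binding microarrays. Before scanning, arrays were incubated 1 h with ligand-free nuclear receptor dimers, and binding was detected with antibodies against each partner (one per run). Binding z-scores use the random background probes as reference.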
# [2] = system: PPARg:RXRa IVT, anti-PPARg (NR concentration 270 nM, RXRa partner concentration 90 nM)
# Method in brief: as §1
# [3] = system: PPARg DBDmut:RXRa IVT, anti-PPARg (DBD mutation: PPARg1 K132A/R137A, NR concentration 270 nM, RXRa partner concentration 90 nM)
# Method in brief: as §1
# [4] = system: PPARg DBDmut IVT, anti-PPARg (DBD mutation: PPARg1 K132A/R137A, NR concentration 270 nM)
# Method in brief: as §1
# [5] = system: PPARg homodimer (NR concentration 180 nM)
# Method in brief: as §1
# [6] = system: PXR:RXRa (NR concentration 270 nM, RXRa partner concentration 90 nM)
# Method in brief: as §1
# [7] = system: PXR homodimer (NR concentration 270 nM)
# Method in brief: as §1
# [8] = system: RARa:RXR (NR concentration 270 nM, RXRa partner concentration 90 nM)
# Method in brief: as §1
# [9] = system: RARa homodimer (NR concentration 270 nM)
# Method in brief: as §1
# [10] = system: RARb:RXRa (NR concentration 270 nM, RXRa partner concentration 90 nM)
# Method in brief: as §1
Sequence,PBM binding z-score [1],PBM binding z-score [2],PBM binding z-score [3],PBM binding z-score [4],PBM binding z-score [5],PBM binding z-score [6],PBM binding z-score [7],PBM binding z-score [8],PBM binding z-score [9],PBM binding z-score [10]
ATCTCTAGGTAAGAAGTTCAGTGAAAGAGAGGAC,1.18,1.29,0.696,1.32,1.05,0.898,1.32,0.518,0.598,1.49
AGAACGAGGGCAATGAGTAGATAGCACGGGTGGC,2.9,2.75,0.5,-0.201,0.383,0.323,0.226,0.413,0.137,2
GGTACGAGGGCAAGTTGATAGCAGAGTTTGATGG,2.1,1.59,-0.734,-1,0.42,1.06,0.796,0.502,0.101,2.75
AGTCAAAGTTCAGGACGAAGTAACGTAAAGCACG,-0.478,1.38,0.781,0.688,1.46,2.02,0.921,1.93,1.14,4.2
ACTATTAGTTGAGTTAGGGCAACCGATACGACGC,-0.0972,0.498,1.2,0.707,0.995,0.111,0.462,-0.0618,1.3,0.797
CCAGACAGATGAGAAGGTAACTCAGCCTCGATTA,0.125,-0.374,0.361,-0.388,1.08,-0.297,0.323,-0.00624,1.43,-0.0941
CATCGGAGGACAGAAGGTCAGAGCTGTCCGCTTT,-0.292,0.418,-0.481,-1.29,0.568,1.12,-0.438,1.86,-0.23,2.86
ATATGTTGGTTATCGGGTCATTCAGTTTGCGCAT,2.6,3.36,1.53,2.49,2.81,3.49,7.6,3.19,2.08,2.05
CAAACTAGGTCTAGGTCAAAGTCGGTTTGTGCCA,4.21,4.82,0.191,0.991,1.41,1.7,0.0565,2.06,-0.42,2.67
TCTAGCAGGCCAGAGGGTCATTCAAGAGGTACGG,0.912,0.374,-1.21,-1.66,0.751,2.2,-0.364,2.79,-0.545,2.17
ACTAGGAGGCCAAGGGTCACTCAAGATTAGTCCG,1.26,3.95,-0.025,-0.509,3.03,3.57,0.414,4.7,1.03,3.64
CCGAGTGGGGCAGAAAGGTTACCATACCATCCGG,1.16,1.76,-1.17,-1.29,0.799,1.05,0.126,1.5,-0.131,1.63
CAAACTAGGTCACAGAGGCCAAAGTCCGTGCGTA,8.22,8.69,7.35,2.65,3.4,3.51,2.61,3.27,0.794,4.23
ATCGAAAGGTCGAGGTGAGTTTAGAGAAAGGGAA,0.367,2.26,0.969,0.594,1.7,5.04,1.12,3.71,0.68,4.26
GCTCGGAGGACAAGGTCAGAGCATTGTCCGTAGA,-0.234,0.996,-1.46,-0.733,0.964,1.69,-0.0134,2.26,-0.974,3.38
CCGACTGAGGCAAGGTTACCATAACGCACAGCCA,-0.0464,-0.0439,-0.139,-0.814,0.4,0.18,-0.0704,0.645,0.194,0.904
CGTCCAAGGTCAAGGACAGTGAAAGAGACTCGAA,3.23,3.38,1.03,-0.206,2.55,3.63,0.575,4.25,1.12,5.22
CCTATTAGTTGACCATAAGGGCCACCGAAGCTCG,0.171,0.5,0.477,0.579,1.36,-0.0446,0.497,0.206,1.88,1.02
TGAATGAGGTTATAAGCTCAGGGAACGTTGCAAA,1.28,1.28,0.166,0.543,-0.0591,0.55,-0.553,1.26,-1.17,1.04
CGTCAAAGTTCAATGTAACGTAACAGAAAGCAGC,0.367,1.51,1.4,0.705,2.6,4.03,4,3.03,1.95,4.83
ATCTCTAGGTAACAAGTTTAGTGAAAGAGAGGAC,3.18,2.92,1.24,1.38,1.04,0.591,0.703,0.429,0.873,0.574
TCTAGTTGGTCACGGAGGTCACACACGACGGGTA,2.46,4.2,1.49,1.18,3.41,4.41,1.8,4.53,1.29,3.82
CGTCCAAGGTTATAGGAGGTCAGTGAAGACAGAT,1.11,2.3,0.293,0.256,3.21,5.24,1.46,3.66,0.744,3.48
